Experimental data as given in ChEMBL document CHEMBL3988442, “University of Dundee, Small-Polar-MMV Screening Library” (2021).
Among all 48,000 compounds or so, about 13,000 (27%) showed an effect of 50% or more. The list shows a part of the results.

These compounds were tested on Wolbachia pipientis (assay: Anti-Wolbachia Cell-Based Screen). Settings: 5 µM.
Format: functional
Set-up: scale not given: in the data most compounds retested in dose-response had high values

Structure (SMILES)	Percent Effect
Cc1ncc2c(n1)CN(C(C(N)=O)c1ccc(F)cc1)CC2 (stereo not drawn)	-2.692%
Cc1nc(CN2C(=O)CCC23CCN(c2ncccc2C)CC3)cs1	91.84%
Cc1csc(N2CCN(C(=O)c3cc(Cl)c[nH]3)CC2)n1	-16.71%
COc1ccc(CN(C)[C@@H]2CN(C(=O)c3cnn(C)c3)C[C@H]2O)cc1	88.16%
O=C(O)[C@H]1C[C@H](C(=O)NC2CC2)CN(Cc2ccc(-c3cc[nH]n3)s2)C1	-5.985%
N#Cc1ccc(C(=O)NCCCNc2ccc(C(F)(F)F)cn2)cc1	-7.343%
N#Cc1ccccc1N1CCCN(CC(=O)Nc2ccc(Cl)cn2)CC1	-6.971%
Cc1cc(C)c(CNC(=O)N2CCNC(=O)C2)c(=O)[nH]1	-6.191%
O=C(c1ccc[nH]1)N1C[C@H](OCc2ccccn2)[C@H]2COC[C@H]21	111.2%
Cc1cnn(C2CCCN(C(=O)Cc3cn4ccccc4n3)C2)c1 (stereo not drawn)	14.59%
Cc1nc(-c2cnn(C)c2)nc2c1CN(C(=O)c1cccnc1)CC2	-2.218%
CCc1c(NCc2ccncc2)cnn1CC(C)C	-6.7%
Cc1ccc(N2CC[C@@]3(O)CCN(S(C)(=O)=O)C[C@H]3C2)nn1	-14.46%
Cn1cc(C(=O)N2CCN(c3ncccn3)CC2)ccc1=O	122.7%
O=C(c1cnc(O)cn1)N1C[C@@H]2CC[C@H](C1)N(Cc1ccccc1)C2	93.73%
CCn1cc(CN2CCCN(C(=O)CCn3cc(C)cn3)CC2)cn1	86.19%
CC(=O)N1C[C@@H]2CC[C@H](C1)N(C(=O)CCc1n[nH]c3c1CCCC3)C2	-10.18%
COCC1CN(C(=O)Cc2ccccn2)Cc2ncnn2C1.O=C(O)C(F)(F)F (stereo not drawn)	-1.318%
Cc1nc(-c2cccc(C(=O)N(C)C)c2)cs1	-24.42%
Cc1cnccc1-c1cnn(CCNC(=O)C(C)(C)C)c1C1CC1.Cl	128.5%
CC(C(=O)N1CCCN(c2ncccc2C#N)CC1)n1ccnc1 (stereo not drawn)	9.037%
CCn1cnnc1CNC(=O)NC(C)c1cccs1 (stereo not drawn)	5.383%
CC(=O)NCc1ccc(C(=O)N2CCCC2c2cnn(C)c2)o1 (stereo not drawn)	4.332%
N#Cc1ncn(CCC(=O)Nc2ccc(F)c(F)c2)n1	100.3%
CC(=O)N(CCc1ccccc1)CC(=O)NC1(C#N)CC1	-30.59%
CN1C(=O)C(c2cccnc2)CC12CCN(C(=O)c1ccc[nH]1)CC2 (stereo not drawn)	-0.8841%
COc1ccc2[nH]nc(CN3CCC(C(C)N(C)C)CC3)c2c1 (stereo not drawn)	2.332%

Structure (SMILES)	Percent Effect
CCNc1cc2c(nn1)CCN(C(=O)Cc1ccc(C)s1)C2	107.9%
COc1c(CNC2CCCOc3ccccc32)c(C)nn1C (stereo not drawn)	-2.484%
CN(C)C(=O)N1CCC(c2nc3ccc(N4CCCC4)cn3n2)CC1.O=C(O)C(F)(F)F	-5.461%
CN(Cc1ccsc1)C(=O)CN1CCCC(Cn2cncn2)C1 (stereo not drawn)	109.8%
O=C(CCNc1ncccn1)NCc1csc(Br)c1	22.34%
CCOc1ccccc1OC1CCN(Cc2ccn(C)c(=O)c2)CC1	96.61%
Cc1noc(C)c1CN1CCN(Cc2nccn2C)C(C)C1 (stereo not drawn)	-9.694%
O=C(N1CCCCC1)N1CCN(CC(O)c2ccc(F)cc2)CC1 (stereo not drawn)	-12.83%
CNc1oc(-c2cc(S(=O)(=O)N3CCCCCC3)c(C)o2)nc1C#N	9.909%
CC1CS(=O)(=O)CCN1Cc1ccccc1OCC(F)(F)F (stereo not drawn)	-0.5987%
CC(C)N1CC(C(=O)N2CCC(Oc3ccccc3Cl)CC2)CC1=O (stereo not drawn)	-11.86%
Cc1cc(CNC(=O)c2cc(COc3cncc(Cl)c3)on2)n[nH]1	-4.866%
Cc1ccc(CNCCOc2ccc(S(C)(=O)=O)cc2)cc1	14.5%
Nc1cc(-c2nccnc2N2CCCC2)c2cc[nH]c2n1	67.22%
CC1(C)CNC(=O)c2nc(C3CCN(C(=O)C4CC4)CC3)[nH]c2C1	-1.461%
CS(=O)(=O)NCCNC(=O)c1ccc(OCc2ccccc2)nc1	7.359%
COc1ccccc1C(=O)N1CCC(O)(c2cccc(C)c2C)CC1	6.429%
Cc1cc(-c2cnn(CCNC(=O)Cc3ccccn3)c2C2CC2)on1	116.9%
COc1ccccc1C1(O)CCCN(C(=O)c2csc(C(C)=O)c2)C1 (stereo not drawn)	80.49%
O=C(O)C1(Cc2cc(-c3cccc(F)c3)no2)CCOCC1	-9.48%
Cc1ncsc1C(=O)NCCN1CCCCCC1=O	95.46%
CCN(C)c1ncnc2c1CCN(C(=O)N(C)C)CC2.O=C(O)C(F)(F)F	-3.614%
Cc1nc(NCc2noc(C3CCCO3)n2)c2sccc2n1 (stereo not drawn)	146.8%
Cn1ccnc1CN1CC[C@@H]2[C@@H](CCC(=O)N2CCc2c[nH]cn2)C1	16.03%
COc1cccc(CN(C)Cc2[nH]c3ccccc3c2C)c1O	10.98%
COc1cccc(C(=O)N2CCC3(CCC(=O)N(C(C)C)C3)CC2)c1C	-8.72%
